Assay [1] in a line: qHTS assay to identify small molecule antagonists of the glucocorticoid receptor (GR) signaling pathway - cell viability counter screen (AID 720693). Further: nearly all actives have a fitted effect of over 55% in size. For orientation: Quantitative high-throughput screening tests each substance at several concentrations.
The nature of assay [2]: qHTS assay for identifying genotoxic compounds that show differential cytotoxicity against isogenic chicken DT40 cell lines with known DNA damage response pathways - wild type cell line (AID 743012). Further: nearly all actives have a fitted effect of over 60% in size. The method in brief:
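Viability of DNA repair-proficient chicken DT40 cells was assessed by CellTiter-Glo luminescence following 40 h compound exposure at 37 C/5% CO2.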

A short description of assay [3]: qHTS assay for identifying genotoxic compounds that show differential cytotoxicity against isogenic chicken DT40 cell lines with known DNA damage response pathways - Rev3 mutant cell line (AID 743014). Further: nearly all actives have a fitted effect of over 55% in size.
The nature of assay [4]: qHTS assay for identifying genotoxic compounds that show differential cytotoxicity against isogenic chicken DT40 cell lines with known DNA damage response pathways - Rad54/Ku70 mutant cell line (AID 743015). Further: nearly all actives have a fitted effect of over 60% in size.
Assay [5] in a line: qHTS assay to identify small molecule antagonists of the androgen receptor (AR) signaling pathway - cell viability counter screen (AID 743033; further: nearly all actives have a fitted effect of over 45% in size).
A short description of assay [6]: qHTS assay to identify small molecule antagonists of the androgen receptor (AR) signaling pathway using the MDA cell line - cell viability counter screen (AID 743041; further: nearly all actives have a fitted effect of over 45% in size). An outline of the steps:
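In this qHTS counter assay, fluorescence intensity after CellTiter-Fluor addition indicated viability of MDA-kb2 AR-luc cells given compounds and R1881 for 16 h at 37C.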

The nature of assay [7]: qHTS assay to identify small molecule antagonists of the thyroid receptor (TR) signaling pathway (AID 743065). Further: nearly all actives have a fitted effect of over 55% in size. An outline of the steps:
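GH3.TRE-Luc rat pituitary cells carrying two TR response elements driving luciferase were plated for 4 h, given compound plus 1 nM T3 (final), and incubated 23.5 h at 37 C. ONE-Glo luminescence measured reporter inhibition; CellTiter-Fluor fluorescence tracked cytotoxicity.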

For assay [8], the system named is thyroid hormone receptor (rat, GH3 cells). Description: qHTS assay to identify small molecule agonists of the thyroid receptor (TR) signaling pathway (AID 743066; calls by dose curve).
Assay [9] can be described thus: qHTS assay to identify small molecule antagonists of the estrogen receptor alpha (ER-alpha) signaling pathway - cell viability counter screen (AID 743074; calls by dose curve;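 further: HEK293 cells carrying ER-alpha-UAS-bla reporter stimulated with 17beta-estradiol; nearly all actives have a fitted effect of over 45% in size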).
The nature of assay [10]: qHTS assay to identify small molecule antagonists of the estrogen receptor alpha (ER-alpha) signaling pathway using the BG1 cell line - cell viability counter screen (AID 743081).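 Further: compound given together with 17beta-estradiol as the ER stimulus; nearly all actives have a fitted effect of over 45% in size.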
Assay [11] in a line: qHTS assay to identify small molecule antagonists of the thyroid receptor (TR) signaling pathway - cell viability counter screen (AID 743064). Further: nearly all actives have a fitted effect of over 50% in size. Further: potency means the concentration at half of the fitted maximal effect. The method in brief:
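GH3.TRE-Luc rat pituitary cells carrying a TRE-luciferase reporter were treated with compound plus 1 nM T3 (final) for 23.5 h at 37 °C. Viability was then read in the same wells by CellTiter-Fluor fluorescence after a further 30 min.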

For assay [12], the target named is Estrogen receptor (Homo sapiens) (UniProt P03372). Description: qHTS assay to identify small molecule agonists of the estrogen receptor alpha (ER-alpha) signaling pathway (AID 743075; calls by dose curve; further: potency means the concentration at half of the fitted maximal effect).
The target is the same in assay [13]. Description: qHTS assay to identify small molecule agonists of the estrogen receptor alpha (ER-alpha) signaling pathway using the BG1 cell line (AID 743079). Further: nearly all actives have a fitted effect of over 20% in size. Further: potency means the concentration at half of the fitted maximal effect. To be noted: BG1Luc4E2 cells, ERE-luciferase agonist, 22 h.
A short description of assay [14]: qHTS assay to identify small molecule antagonists of the estrogen receptor alpha (ER-alpha) signaling pathway using the BG1 cell line (AID 743080; calls by dose curve;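 further: BG1 cells stimulated with 17beta-estradiol alongside compound; nearly all actives have a fitted effect of over 25% in size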). The method in brief:
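BG1Luc4E2, endogenous ER-alpha, 4xERE-luc; 5 d charcoal-stripped FBS, phenol red free; 24 h plating; cpd + 17beta-estradiol 21.5 h, 37 C/5% CO2; CellTiter-Fluor viability 30 min, then ONE-Glo luciferase 30 min RT.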

In the next assay the target is Aromatase (Homo sapiens) (UniProt P11511). The assay can be described thus: qHTS assay to identify aromatase inhibitors (AID 743083). Further: nearly all actives have a fitted effect of over 55% in size.
Assay [15] is described as follows: qHTS assay to identify aromatase inhibitors - cell viability counter screen (AID 743084). Further: potency means the concentration at half of the fitted maximal effect.
Assay [16] addresses Estrogen receptor (Homo sapiens) (UniProt P03372). Description: qHTS assay to identify small molecule antagonists of the estrogen receptor alpha (ER-alpha) signaling pathway (AID 743069; active means well fitted curve in the direction sought with a large enough effect in the signal ratio in the repeat runs, not every such curve was filed as active; inconclusive means weak or mixed curves, or effect the other way; inactive means no such curve, though single readings can be large or run the other way; the % refers to the signal ratio). An outline of the steps:
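A 17beta-estradiol challenge was applied right after compound transfer to ER-alpha-UAS-bla HEK293 cells previously kept in charcoal-stripped serum. Plates stood 18 hr at 37C and 5% CO2; fluorescence was read following 2 hr FRET substrate loading at room temperature.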

Assay [17] concerns the target Androgen receptor (Homo sapiens) (UniProt P10275). The assay can be described thus: qHTS assay to identify small molecule agonists of the androgen receptor (AR) signaling pathway (AID 743036; active means well fitted activation curve with a large enough effect in the signal ratio in the repeat runs, with a control signal flat, not every such curve was filed as active; inconclusive means weak or mixed curves, or effect the other way; inactive means no such curve, though single readings can be large or run the other way; the % refers to the signal ratio). The method in brief:
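HEK293 cells stably carrying a UAS-driven beta-lactamase reporter (GeneBLAzer AR-UAS-bla-GripTite) were plated at 2,000 cells/well, rested 4 h at 37C, then exposed to compounds in DMSO for 16 h. LiveBLAzer B/G FRET substrate was added for 2 h at room temperature; fluorescence read.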

For assay [18] the target is unchanged. Description: qHTS assay to identify small molecule antagonists of the androgen receptor (AR) signaling pathway using the MDA cell line (AID 743042; further: nearly all actives have a fitted effect of over 55% in size). The method in brief: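 MDA-kb2 cells (human breast carcinoma, stably carrying an MMTV-luciferase reporter responsive to AR and GR) were plated at 3,000 cells/well and preincubated 5 hr at 37C, then given compound plus R1881 agonist for 16 h. ONE-Glo luminescence was read.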

Values without a mark were called inactive. The source made the active and inactive calls. Unless noted, the call rests on the fitted dose curve; in most records, active means well fitted curve in the direction sought with a large enough effect in the repeat runs; inconclusive means weak or mixed curves; inactive means no such curve, though single readings can be large; an effect the other way counts as inactive or inconclusive.
On the % scale 0 is the no-effect control and ±100 the full control effect.

Estrogen receptor (Homo sapiens), sequence (P03372 whole entry, looked up): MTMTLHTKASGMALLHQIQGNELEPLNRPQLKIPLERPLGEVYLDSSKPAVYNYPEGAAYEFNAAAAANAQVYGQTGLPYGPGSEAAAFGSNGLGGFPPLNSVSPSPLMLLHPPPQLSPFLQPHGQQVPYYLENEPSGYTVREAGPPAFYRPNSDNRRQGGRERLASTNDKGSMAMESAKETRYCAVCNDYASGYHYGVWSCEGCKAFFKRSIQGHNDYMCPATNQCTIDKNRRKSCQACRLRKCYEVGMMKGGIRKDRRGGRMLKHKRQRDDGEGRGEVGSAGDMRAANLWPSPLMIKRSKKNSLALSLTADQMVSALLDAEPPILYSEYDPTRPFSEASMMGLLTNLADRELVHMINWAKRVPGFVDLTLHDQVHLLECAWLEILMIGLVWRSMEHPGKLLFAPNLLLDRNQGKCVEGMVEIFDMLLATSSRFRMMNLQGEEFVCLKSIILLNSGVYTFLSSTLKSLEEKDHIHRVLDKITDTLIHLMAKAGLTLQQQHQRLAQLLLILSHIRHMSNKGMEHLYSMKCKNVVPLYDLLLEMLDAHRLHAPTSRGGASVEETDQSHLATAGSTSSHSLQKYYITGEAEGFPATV
Aromatase (Homo sapiens), sequence (P11511 whole entry, looked up): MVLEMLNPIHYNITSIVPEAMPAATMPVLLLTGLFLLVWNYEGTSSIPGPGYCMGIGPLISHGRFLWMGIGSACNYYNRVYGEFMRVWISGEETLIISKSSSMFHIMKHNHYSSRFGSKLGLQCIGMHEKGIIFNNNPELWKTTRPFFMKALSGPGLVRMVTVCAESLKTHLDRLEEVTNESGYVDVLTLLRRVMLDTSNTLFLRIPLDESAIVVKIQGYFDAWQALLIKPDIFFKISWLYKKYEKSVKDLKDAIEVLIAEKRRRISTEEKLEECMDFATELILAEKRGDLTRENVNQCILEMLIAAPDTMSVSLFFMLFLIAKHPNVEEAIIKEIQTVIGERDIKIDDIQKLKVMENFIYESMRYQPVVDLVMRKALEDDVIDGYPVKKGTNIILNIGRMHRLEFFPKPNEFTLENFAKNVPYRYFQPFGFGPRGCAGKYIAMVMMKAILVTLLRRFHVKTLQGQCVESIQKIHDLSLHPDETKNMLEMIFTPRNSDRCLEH
Androgen receptor (Homo sapiens), sequence (P10275 whole entry, looked up): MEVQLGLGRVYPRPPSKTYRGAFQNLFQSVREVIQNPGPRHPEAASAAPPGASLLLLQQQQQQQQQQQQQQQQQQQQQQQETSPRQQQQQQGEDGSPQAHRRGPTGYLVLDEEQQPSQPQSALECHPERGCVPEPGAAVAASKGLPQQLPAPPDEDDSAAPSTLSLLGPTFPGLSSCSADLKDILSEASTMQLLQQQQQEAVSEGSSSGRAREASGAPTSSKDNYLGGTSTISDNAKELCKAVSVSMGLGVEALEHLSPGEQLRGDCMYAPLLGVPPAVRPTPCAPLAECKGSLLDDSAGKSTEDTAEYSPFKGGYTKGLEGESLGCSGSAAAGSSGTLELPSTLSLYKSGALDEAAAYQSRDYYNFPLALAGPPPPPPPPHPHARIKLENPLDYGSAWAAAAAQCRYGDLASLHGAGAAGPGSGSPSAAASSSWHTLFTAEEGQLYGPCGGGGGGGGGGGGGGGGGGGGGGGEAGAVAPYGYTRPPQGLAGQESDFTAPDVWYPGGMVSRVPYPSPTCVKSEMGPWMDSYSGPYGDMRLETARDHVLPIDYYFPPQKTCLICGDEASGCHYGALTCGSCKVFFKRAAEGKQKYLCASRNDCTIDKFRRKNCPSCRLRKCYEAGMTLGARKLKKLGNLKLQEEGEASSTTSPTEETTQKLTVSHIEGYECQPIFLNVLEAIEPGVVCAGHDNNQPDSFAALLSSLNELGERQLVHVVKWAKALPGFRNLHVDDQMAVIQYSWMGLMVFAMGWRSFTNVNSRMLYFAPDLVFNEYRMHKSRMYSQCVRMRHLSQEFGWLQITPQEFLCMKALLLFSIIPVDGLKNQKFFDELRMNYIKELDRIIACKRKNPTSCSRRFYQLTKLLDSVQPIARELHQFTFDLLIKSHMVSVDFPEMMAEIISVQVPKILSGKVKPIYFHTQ

Regarding `O=[N+]([O-])c1cccc(CCl)c1`, the Potency result in assay [1], in [2], in [3], in [4], in [5] and in assay [6] was “inactive” in each case. The Potency result in assay [7], in [8], in assay [9] and in assay [10] was “inactive” in each case.
In the case of `Cc1ccc(-c2nc3ccc(C)cn3c2CC(=O)N(C)C)cc1`, the Potency result in [1], in assay [2], in assay [3], in assay [5], in assay [6] and in assay [11] was “inactive” in each case. Besides, the Potency result in [7], in assay [8], in assay [9], in [12], in [14] and in [10] was “inactive” throughout. Moreover, the Potency result (with Aromatase (Homo sapiens); in assay [15]) was “inactive” throughout. Besides, the activation in assay [13] (at 70.3 µM (top of the series)) was 15.6%.
For `CCC1(CC)C(=O)C=CNC1=O`, the Potency entry in assay [1], in [2], in [3], in assay [4], in [5] and in [11] was “inactive” throughout. The Potency result in assay [7], in assay [8], in assay [16], in assay [9], in assay [12] and in assay [14] was “inactive” throughout. For the same compound, the Potency entry (in assay [10]; with Aromatase (Homo sapiens); in [15]) was “inactive” in each case. The activation in assay [13] (at 70.3 µM (top of the series)) is 10.4%.
On to `C/C(=N\NC(=O)Nc1cc(F)cc(F)c1)c1ncccc1C(=O)O`, for which the Potency entry in [1], in assay [2], in assay [3], in assay [4], in assay [5] and in [6] was “inactive” each time. For the same compound, the Potency entry in assay [7], in [8], in assay [9], in [12], in assay [14] and in assay [10] was “inactive” throughout. The Potency result (with Aromatase (Homo sapiens); in [15]) was “inactive” in each case. Moreover, the activation in [13] (at 70.3 µM (top of the series)) was -0.0536%.
On to `Cc1cccc2sc3nncn3c12`, for which the Potency entry in assay [1], in assay [2], in assay [3], in assay [5], in assay [6] and in assay [11] was “inactive” each time. In addition, the Potency entry in assay [7], in assay [8], in [9], in [12], in assay [14] and in [10] was “inactive” throughout. Also, the Potency entry (with Aromatase (Homo sapiens); in assay [15]) was “inactive” in each case. Besides, the activation in assay [13] (at 70.3 µM (top of the series)) is 13.8%.
Turning to `CCC(C(N)=O)N1CCCC1=O` (configuration not stated), the Potency entry in assay [1], in assay [2], in assay [3], in assay [5], in assay [6] and in assay [7] was “inactive” each time. Further, the Potency entry in assay [8], in [16], in assay [9], in [12], in [14] and in assay [10] was “inactive” throughout. Moreover, the Potency result (with Aromatase (Homo sapiens); in [15]) was “inactive” in each case. In addition, in assay [13], the Potency was 21.1 µM (active).
As to `CCNc1nc(Cl)nc(NC(C)(C)C)n1`, the Potency entry in assay [1], in assay [2], in assay [3], in [5], in assay [6] and in assay [18] was “inactive” throughout. For the same compound, the Potency result in assay [7], in [8], in assay [16], in [9], in assay [14] and in assay [10] was “inactive” in each case. Also, the Potency entry (in the assay with Aromatase (Homo sapiens); in assay [15]) was “inactive” in each case. Moreover, the outcome in assay [17] was inactive. For the same compound, the values for the Potency in [12] and in assay [13] were 61.6 µM [inconclusive] (active) and 9.69 µM (active), respectively.
In the case of `COc1cc(CCN)cc(OC)c1OC`, the Potency entry in assay [1], in assay [2], in assay [3], in [4], in [5] and in assay [6] was “inactive” in each case. Besides, the Potency result in [7], in assay [8], in [16], in [9], in assay [12] and in assay [14] was “inactive” each time. In addition, the Potency result in assay [10] and in assay [15] was “inactive” each time. Moreover, in assay [13] (at 95 µM (top of the series)), the activation is -6.66%.
For the compound `CCOC(=O)C(SP(=S)(OC)OC)c1ccccc1` (configuration not stated), the Potency result in assay [1], in assay [2], in assay [3], in assay [5], in assay [6] and in [7] was “inactive” in each case. Further, the Potency result (in assay [8]; in [9]; in assay [10]; with Aromatase (Homo sapiens); in [15]) was “inactive” throughout.
As to `CN1C(=O)COc2c(C(=O)NC3CN4CCC3CC4)cc(Cl)cc21` (configuration not stated), the Potency result in assay [1], in assay [2], in assay [3], in assay [5], in assay [6] and in assay [8] was “inactive” throughout. In addition, the Potency entry (in assay [16]; in assay [9]; in assay [12]; in [14]; with Aromatase (Homo sapiens); in assay [15]) was “inactive” each time. In addition, the activation in assay [13] (at 70.3 µM (top of the series)) was 18.3%.
As to `CN(C)CCc1c[nH]c2cccc(OP(=O)(O)O)c12`, the Potency result in [1], in assay [2], in assay [4], in [5], in [6] and in assay [11] was “inactive” throughout. The Potency result in assay [7], in assay [8], in assay [16], in assay [12], in assay [14] and in assay [10] was “inactive” each time. The Potency result (in the assay with Aromatase (Homo sapiens); in assay [15]) was “inactive” each time. The activation in [13] (at 70.3 µM (top of the series)) was -12.3%.
Turning to `Cn1c(N)nc2c3cccnc3ccc21`, the Potency entry in [1], in assay [2], in assay [4], in [5], in assay [6] and in assay [7] was “inactive” in each case. Moreover, the Potency entry (in assay [8]; in assay [16]; in assay [9]; in assay [12]; in [14]; with Aromatase (Homo sapiens)) was “inactive” each time. In addition, the results for the Potency in [11] and in [15] were 26 µM (active) and 29.1 µM (active), respectively. Also, in assay [13] (at 70.3 µM (top of the series)), the activation is 9.73%.

These data come from PubChem BioAssay (Tox21).
